Consider 39 compounds from PubChem BioAssay (NCATS).

Records with an inconclusive call do not appear. Where a call stands in place of a potency, no number is given. The source made the active and inactive calls. Calls follow the shape of the dose curve; as a rule, active = well fitted inhibition curve with a large enough effect; inconclusive = small, poorly fitted or top-dose-only effect; inactive = flat fitted curve, though single readings scatter.

The target of the test is Calcium and integrin-binding protein 1 (Homo sapiens) (UniProt Q99828). The test is described as follows: Primary qHTS for Identification of Calcium Integrin Binding Protein 1 (CIB1) Competitor (AID 1508620).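 Also: GST tagged CIB1 binding a fluorescein labelled alphaIIb integrin peptide tracer; top concentration of the series differs between compounds.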 The following applies: CIB1-GST / FITC-alphaIIb peptide fluorescence polarization; series mostly up to 114 µM. In a few lines: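 CIB1-GST (1 uM final) and compound incubated 15 min at room temperature before adding FITC-alphaIIb peptide tracer (100 nM final). Competition for binding read by fluorescence polarization (ex 480, em 540) after another 15 min at room temperature.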
Chain of Calcium and integrin-binding protein 1 (Homo sapiens) (Q99828 whole entry, looked up): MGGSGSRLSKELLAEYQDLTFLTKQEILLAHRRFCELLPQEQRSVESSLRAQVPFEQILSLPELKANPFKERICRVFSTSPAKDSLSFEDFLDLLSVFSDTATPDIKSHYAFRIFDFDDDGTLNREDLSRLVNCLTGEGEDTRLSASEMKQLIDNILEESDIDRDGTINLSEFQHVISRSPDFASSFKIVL
On to `Fc1ccc(-c2ccc(Nc3nc(-c4ccncc4)nc4ccccc34)cc2F)c(Cl)c1`, for which the Potency entry was “inactive”.
The result for `O=C(OCC#CCSc1nnc(-c2cccc3ccccc23)o1)c1ccncc1` reads “inactive”; that for `COc1ccc(NC(=O)c2[nH]c(C)c(C(C)=O)c2C)cc1S(=O)(=O)Nc1ccc(C#N)cc1`, “inactive”.
The result for `N#Cc1cccc(-c2ccc(CNc3nc(-c4ccccc4C(F)(F)F)nc4ccccc34)cc2)c1` reads “inactive”.
The result for `Cc1cc(C)nc(NC(=S)N2CCN(c3nc4ccccc4s3)CC2)c1` reads “inactive”; that for `O=C(Nc1ccc(-c2nc3ccccc3[nH]2)cc1)c1ccc(Oc2ccccc2)cc1`, “inactive”; that for `Oc1cccc2cc(-c3ccccc3)cnc12`, “inactive”.
Regarding `Cc1cnc(-c2ccccc2C(C)C)nc1NCc1ccc(-c2cccc(S(N)(=O)=O)c2)cc1`, the Potency result was “inactive”.
The result for `S=C(Nc1cc(Cl)ccn1)N1CCN(c2cccc(Cl)c2Cl)CC1` reads “inactive”; that for `O=S1(=O)Nc2c(ccc3cccnc23)-c2ccccc21`, “inactive”.
For `COc1ccc(C=O)cc1COc1ccc(NC(C)=O)cc1` the value was “inactive”; for `COc1ccccc1NS(=O)(=O)c1cc(NC(=O)c2ccccc2)ccc1N1CCCC1`, “inactive”.
For `Cc1cc(-c2nnc3n2CCCCC3)c(C)n1-c1ccc(C#N)cc1` the value was “inactive”.
As for `Cc1c(Br)cc(F)c([S+](=O)([O-])N2CCN([S+](=O)([O-])c3ccc4c(c3)OCCO4)CC2)c1F`, the Potency result is “inactive”.
For `CC(=O)Nc1sc2c(c1-c1ccc(N(C)C)cc1)CCNC2`, the Potency entry was “inactive”.
The result for `CCOc1ccccc1-c1nnc2n1N=C(c1cc(OC)ccc1OC)CS2` reads “inactive”.
For `CC(=O)Nc1sc2c(c1-c1ccc3nc[nH]c3c1)CCNC2` the value was “inactive”; for `O=C1NS(=O)(=O)c2cscc21`, “inactive”; for `FC(F)(F)c1ccccc1-c1nc(NCc2ccc(-c3cccnc3)cc2)c2sccc2n1`, “inactive”.
The result for `Cc1cc2c(s1)c1cnn(Cc3ccc(Br)cc3)c(=O)c1n2C` reads “inactive”.
Turning to `O=C(OCC#CCSc1nnc(-c2cccc3ccccc23)o1)c1ccc(F)cc1`, the Potency entry was “inactive”.
Turning to `c1nc(NCc2ccc3c(c2)OCO3)c2cc(-c3ccoc3)ccc2n1`, the Potency entry is “inactive”.
The result for `O=C1CC(c2ccccc2)CC2=C1C1(CCCC1)N=C(Nc1nc3ccccc3o1)N2` (centres undefined) reads “inactive”; that for `CCOC(=O)c1ccc(-n2c(C)cc(-c3nnc4n3CCCCC4)c2C)cc1`, “inactive”.
For `CCCN(C)c1ncnc2ccc(-c3ccc4c(c3)OCO4)cc12` the value was “inactive”; for `CC(=O)Nc1ccc(C(=O)Nc2ccc(-c3nc4ccccc4[nH]3)cc2)cc1`, “inactive”.
The result for `N#Cc1cccc(NC(=O)Nc2nnc(-c3ccncc3)s2)c1` reads “inactive”; that for `Nc1ccccc1S(=O)(=O)Nc1cccc2cccnc12`, “inactive”.
For the compound `O=C(Nc1ccccn1)c1sc2ccccc2c1Cl`, the Potency result was “inactive”.
For `COc1cc(O)c([C@H](CC(=O)N2CC(C)CC(C)C2)c2ccc3c(c2)OCO3)c(OC)c1` (some centres undefined) the value was “inactive”; for `Cc1ccc(OCCn2c(CCNC(=O)c3ccc4ccccc4c3)nc3ccccc32)cc1`, “inactive”.
The result for `CC(C)(C)C(=O)N1CCN(c2cccc(Nc3nn4c(=O)c5ccccc5nc4s3)c2)CC1` reads “inactive”.
For the compound `Cc1ccc(CCN2C(=O)c3ccc(C(=O)O)cc3C2=O)cc1`, the Potency entry was “inactive”.
For `O=C1CCCC2=C1C(c1[nH]ncc1Cl)NC(=NCc1ncc[nH]1)N2` (centres undefined) the value was “inactive”; for `CC(=O)c1ccc(N2CCN(S(=O)(=O)c3ccc4c(c3)CCCN4C(C)=O)CC2)cc1`, “inactive”; for `O=C(CSc1ccccc1)Nc1nnc(COc2ccc(Cl)cc2)s1`, “inactive”.
With `CC(C)(Nc1nc(-c2ccccc2C(F)(F)F)nc2ccccc12)c1ccc(-c2cccc(C(F)(F)F)c2)cc1`, the Potency entry was “inactive”.
For `COc1ccc(C[C@H](C(=O)O)N2C(=O)c3ccc(C(=O)O)cc3C2=O)cc1` the value was “inactive”.
For `CC(C)(C)OC(=O)NCCOCCOCCOc1cccc(-n2ncc3c2CCCC3NC(=O)c2ccccn2)c1` (centres undefined), the Potency entry is “inactive”.
